# Screening results (PubChem)
# The list is not random: actives were taken first. Their share in the collection is about 8.1%.
# ELG1 DNA repair – qHTS screen for small molecules that inhibit ELG1-dependent DNA repair in human embryonic kidney (HEK293T) cells expressing luciferase-tagged ELG1; HEK293T ELG1-luciferase reporter, luminescence, 16 h; DNA damage induced by 5-fluorouridine; Potency, µM (titrated, usually from 46.1 µM), for inactives: at the highest dose activity change, negative = inhibition, actives largely listed as inhibitors; 2.3% of 330,000 active; further: on the % scale 0 is the no-effect control and ±100 the full control effect; nearly all actives have a fitted effect of over 55% in size
#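 Step one: seed 2,000 cells per well. Step two: pin-transfer compound or DMSO alongside 5-fluorouridine. Step three: incubate 16 hr, 37 °C, 5% CO2. Step four: add ONE-Glo, wait 30 min, read luminescence.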
# SW480 rereplic – A quantitative high throughput screen for small molecules that induce DNA re-replication in SW480 colon adenocarcinoma cells; SW480 DNA re-replication, Hoechst DNA content imaging, 48 h; Potency, µM (titrated, usually from 46.1 µM), without a hit: at the top dose re-replication activation, hits mostly activators; 1.8% of 340,000 active; AID 624297, 2012; further: % of control where 0% means no effect; nearly all actives have a fitted effect of over 55% in size
#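 Per well, 250 cells were exposed to pinned compound for 48 hr. Nuclear DNA was visualised with Hoechst (40 min, 37 C) and total object intensity recorded by fluorescence scanning.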
# KB-3-1 tox – qHTS assay for MDR1-selective chemotherapeutics: Primary screen using the parental adenocarcinoma cell KB-3-1; KB-3-1 viability, CellTiter-Glo ATP luminescence, 72 h; Potency, µM (top dose mostly 46.1 µM), actives largely listed as cytotoxic; 1.4% of 400,000 active; AID 1347075, 2019; further: on the % scale 0 is the no-effect control and ±100 the full control effect; nearly all actives have a fitted effect of over 60% in size
#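 Cells are dispensed, compounds pinned in, plates held at 37 °C for 72 h, then CellTiter-Glo is added and luminescence read after 10 minutes. Cell line: parental KB-3-1 in phenol-red-free DMEM, 10% FBS.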
# MCF10A rereplic – A quantitative high throughput screen for small molecules that induce DNA re-replication in MCF 10a normal breast cells | AID 624296, 2012 | MCF 10A DNA re-replication, Hoechst nuclear intensity, 48 h | Potency, µM (top dose mostly 46.1 µM), for the others: at the highest dose activity, positive = re-replication, hits mostly activators | 2.9% of 350,000 active; further: % of control where 0% means no effect; nearly all actives have a fitted effect of over 50% in size
# KB-V1 MDR tox – qHTS assay for MDR1-selective chemotherapeutics: Primary screen using the drug-selected MDR subline cells KB-V1; KB-V1 MDR cells viability, CellTiter-Glo, 72 h; 3.4% of 400,000 active; Potency, µM (top dose mostly 46.1 µM), hits mostly cytotoxic; further: on the % scale 0 is the no-effect control and ±100 the full control effect; nearly all actives have a fitted effect of over 60% in size
#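 Readout: CellTiter-Glo luminescence, 10 min after addition. Cells: KB-V1 MDR subline, 72 h at 37 degrees C with compound. Analysis: corrected, normalized data fitted to concentration-effect curves.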
# The depositor's hits bear a star; i = inactive; ? = inconclusive; nt = no result shown. The call rests on the fitted dose curve; in most records, active means well fitted curve in the direction sought with a large enough effect; inconclusive means small, poorly fitted or top-dose-only effect, or another doubt; inactive means no such curve, though single readings can be large; an effect the other way counts as inactive or inconclusive. Potency means the concentration at half of the fitted maximal effect.
SMILES,ELG1 DNA repair,SW480 rereplic,KB-3-1 tox,MCF10A rereplic,KB-V1 MDR tox
Cc1ccc(C)c(-n2c(-c3csc(C)c3)n[nH]c2=S)c1,1.2%,?,i,18.5%,18.4µM*
COc1ccc(N2Cc3cccc(C(=O)Nc4ccc(C)c(C)c4)c3C2=O)cc1,nt,nt,i,nt,i
O=[N+]([O-])c1ccc(O)c(/C=N/NC(=S)Nc2ccc(Cl)cc2Cl)c1,2.91µM*,?,?,23.2%,i
CCn1c(SCC(=O)Nc2cccc(C)c2)nc2nc3c(cc2c1=O)COC(C)(C)C3,18.3µM*,-3.2%,i,7.2%,?
Cc1ccc(S(=O)(=O)N2CCCC2CNC(=O)C(=O)NCc2ccc3c(c2)OCO3)cc1 (configuration not stated),nt,nt,i,nt,?
Cc1cccc2cc(/C=N/Nc3ccc(C(=O)O)cc3)c(Cl)nc12,?,17.0%,i,3.66µM*,i
C[C@H]1CN([C@@H](C)CO)S(=O)(=O)c2ccc(C#CC3(O)CCCC3)cc2O[C@@H]1CN(C)C(=O)Cc1cccnc1,nt,nt,i,nt,i
Cn1c(N)c(C(=O)CSc2nc(C3CC3)n(-c3ccccc3)n2)c(=O)[nH]c1=O,12.1%,-50.0%,i,-0.9%,i
O=C(NCCS(=O)(=O)N1CCN(c2cccc(Cl)c2)CC1)c1cc(=O)c2ccccc2o1,-2.7%,-8.7%,i,-3.0%,i
COc1ccc(-c2nnc(SCC(=O)Nc3ncc(C)s3)n2-c2ccccc2)cc1OC,20.6µM*,16.4µM*,20.6µM*,13µM*,?
CCc1cc2c(=O)nc3n(c2s1)Cc1ccccc1/C3=C(/O)c1ccccc1Cl,-1.0%,8.7%,i,6.51µM*,i
COc1ccc(NC(=O)C2(C)Cc3c(-c4ccc5c(c4)OCO5)ccnc3O2)cn1 (configuration not stated),nt,nt,5.8µM*,nt,11.6µM*
O=C(NCc1cccc(F)c1)c1ccc2nc(CCc3ccccc3)oc2c1,nt,nt,i,nt,i
COc1ccc(-c2ccc3c(N)c(C(=O)c4cccc(OC)c4)sc3n2)cc1,?,?,?,20.6µM*,i
CCOc1cccc(C2C(C(=O)c3ccco3)=C(O)C(=O)N2c2nnc(C)s2)c1 (configuration not stated),?,5.8µM*,i,-4.5%,i
O=C(OCc1ccccc1)N1CCOCCOCCN(C(=O)OCc2ccccc2)CCOCCOCC1,10µM*,-1.9%,i,-8.4%,?
CCCCCn1c(Sc2ccccc2)nc2c1c(=O)[nH]c(=O)n2C,2.4%,2.4%,?,4.4%,?
CCOc1ccccc1C1CC(=O)Nc2cc3c(cc21)OCCO3 (configuration not stated),?,2.91µM*,0.461µM*,7.31µM*,?
COc1ccc(CNC(=O)CN2CCC(NC(=O)c3cccc(OC)c3)CC2)cc1,nt,1.9%,i,17.5%,i
CCN(Cc1ccccc1)C(=O)Cn1c(C(C)O)nc2ccccc21 (configuration not stated),12.5%,-32.4%,i,0.731µM*,i
COC(=O)C1=C(N)N(c2ccccc2F)C2=C(C(=O)CC(C)(C)C2)C1c1ccc(OC)c(OC)c1 (configuration not stated),9.8%,?,?,4.7%,4.61µM*
CCOC(=O)C1CCCN(c2nc(C)nc3c2oc2ccccc23)C1 (configuration not stated),?,29.4%,i,56.8%,8.2µM*
O=C(CCS(=O)(=O)c1cccc2nonc12)N1CCN(c2ccc(F)cc2)CC1,0.2%,-2.7%,i,29.5%,23.1µM*
CCc1nc(Nc2ccc3c(c2)OCO3)c2oc3ccccc3c2n1,?,8.5%,i,?,?
CN1C(=O)/C(=C/c2ccccc2F)Sc2ccc(C(=O)N3CCCC3)cc21,?,0.5%,i,19.7%,i
SMILES,ELG1 DNA repair,SW480 rereplic,KB-3-1 tox,MCF10A rereplic,KB-V1 MDR tox
O=C(Nc1cc(F)c(Br)cc1F)c1ccc(Cl)cc1,?,-8.9%,i,-4.2%,?
CCN1CCN(CCCNC(=O)c2ccc3c(c2)N(Cc2ccc(C)cc2)CCS3)CC1,-1.4%,14.6µM*,?,14.7%,i
Brc1ccc(C2C3=C(Nc4ncnn42)c2ccccc2OC3c2ccncc2)cc1 (configuration not stated),-18.4%,?,?,?,20.6µM*
CN1CCN(C(=O)CCn2c(=S)[nH]c3ccccc3c2=O)CC1,nt,nt,i,nt,i
Cc1ccc(NC(=O)Cn2c(=O)n(CCCCC(=O)NCc3ccccc3Cl)c(=O)c3ccccc32)cc1,nt,nt,i,nt,i
Cc1c(CCC(=O)O)c(=O)n2c([nH]c3ccccc32)c1C#N,0.3%,-6.9%,i,21.4%,i
O=C(Nc1cc(C(F)(F)F)ccc1-n1cncn1)c1ccc([N+](=O)[O-])o1,?,9.2µM*,20.6µM*,?,?
OC[C@@H]1[C@@H](c2ccc(Cl)cc2)C(c2cccc(Cl)c2)=NN1c1ccccc1,-6.7%,2.31µM*,i,?,?
c1ccc(N(c2ccccc2)c2nc(N3CCCC3)nc(-n3ccnc3)n2)cc1,?,?,i,3.66µM*,i
CCNc1nc(N)c(C(=C(C#N)C#N)c2ccccc2)s1,-7.7%,?,i,20µM*,i
COc1ccccc1C1CCN(c2cc(O)ccc2[N+](=O)[O-])CC1,11.6µM*,-35.9%,i,16.4µM*,?
COc1cccc(-c2nn(-c3ccc(C)cc3)cc2C(=O)N(C)CC(=O)Nc2cccc(F)c2)c1,13µM*,10.1%,?,?,i
CN(C)CCC(=O)N1C/C(=C/c2ccccc2)C(=O)/C(=C\c2ccccc2)C1,nt,?,i,30.7%,i
Cc1cc(C)nc(N/C=C(\C#N)C(=O)c2cccc(CSc3ccccc3)c2)n1,nt,nt,i,nt,i
C=C1C=C(C(F)F)n2ncc(C(=O)NCc3ccc(Cl)cc3)c2N1,nt,nt,i,nt,i
CSc1nc2c(c(=O)[nH]1)C(c1cccc(F)c1F)CC(=O)N2 (configuration not stated),nt,nt,i,nt,i
O=C(COc1ccc(Cl)cc1)Nc1ncc([N+](=O)[O-])s1,?,-2.5%,?,?,13µM*
COc1ccc(C)cc1NC(=O)c1cc2c(s1)CCC2,?,-52.1%,i,14.3%,?
O=C(CN1CCN(Cc2ccccc2)CC1)Nc1cccc(Cl)c1Cl,nt,nt,i,nt,?
O=C(CC(SCCO)c1ccc(F)cc1)c1ccco1 (configuration not stated),-15.5%,?,i,20.6µM*,i
Cc1ccc(NC(=O)CSc2nnc(-c3ccc([N+](=O)[O-])cc3)o2)c(C)c1,nt,nt,i,nt,i
